In PubChem BioAssay (NCI):
Where “and” joins values, the source holds several entries; their conditions need not be identical. Equal values may be shown once. This is part of a sample that, as a whole, favours compounds with a hit. Of some 79,000 tested, about 15% had one in any assay. Calls of active or inactive are those of the source. Rule as the data show it: active = growth inhibition above about 70%; inactive = the rest.

experiment: NCI Yeast Anticancer Drug Screen. Data for the bub3 strain (AID 167); conditions: S. cerevisiae bub3 mutant strain, at 50.0 µM, hits give high values
Summary of the method: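 Readout: yeast growth inhibition, expressed relative to vehicle-only wells. The test organism is a mutant strain from a panel with lesions in DNA repair or checkpoint genes.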

Structure (SMILES)	growth inhibition
O=C(NCCc1ccc([N+](=O)[O-])cc1)c1ccc(S(=O)(=O)F)cc1	19.4% (inactive)
CCN(CC)C(=S)SCc1ccccc1OC(=O)NC	33.1% (inactive)
C[C@]12Cc3sc(N)nc3C[C@@H]1CC[C@@H]1[C@@H]2CC[C@@]2(C)[C@H]1CC[C@]2(C)O	25.6% (inactive)
COc1cc(N=Nc2cccc(C(=O)O)c2)ccc1N(CCCl)CCCl	-3.3% (inactive)
CC1(CCl)COP(=O)(NN)OC1 (configuration not stated)	12% (inactive)
O=C(c1ccc([N+](=O)[O-])cc1)C1NC1c1ccccc1 (configuration not stated)	22.3% (inactive)
O=C([O-])C(F)(F)C(F)(F)F.[C-]#[O+].[C-]#[O+].[C-]#[O+].[C-]#[O+].[C-]#[O+].[Mn]	0.25% (inactive)
CCCCC1(C(C)C)C(=O)NC(=O)N(C)C1=O (configuration not stated)	5.75% (inactive)
O=C(O)CN(CCN(CC(=O)O)CC(=O)O)CC(=O)O.[Cl][Pd][Cl]	44.6% (inactive)
O=C(COc1ccc(Cl)c(Cl)c1)Nc1ccc[n+](Cc2ccc(S(=O)(=O)F)cc2Cl)c1	4% (inactive)
[C-]#[O+].[C-]#[O+].[Ni].c1ccc([PH+](CC[PH+](c2ccccc2)c2ccccc2)CC[PH+](c2ccccc2)c2ccccc2)cc1	7.6% (inactive)
CCOP(=O)(OCC)/C(C#N)=C(\C)c1ccco1	-11.6% (inactive)
Cc1cc2[nH]c3c(C#N)c(OC(=O)N(C)C)c(C)c(=O)n3c2cc1C	27.9% (inactive)
CC(=O)[O][Pb]([CH3])([CH3])[CH3]	-55.5% (inactive)
O=C(N1CCCC1)C1(c2cccc(Cl)c2)CCNCC1	-28.1% (inactive)
CC1=CC(C(=O)O)P(C)(=O)C1 (configuration not stated)	0.4% (inactive)
O=C(c1ccccc1)C1C(C(=O)c2ccccc2)N1Cc1ccccc1 (configuration not stated)	27.2% (inactive) and 9% (inactive)
O=S1(=O)c2ccccc2-c2ccccc21	-11.6% (inactive)
CC(=O)CC1(OC(=O)C2C(C=C(C)C)C2(C)C)C(=O)Nc2ccccc21 (configuration not stated)	23.1% (inactive)
CC1(C)N=C(N)N=C(N)N1c1ccc(CCc2cccc(Cl)c2S(=O)(=O)F)c(Cl)c1	99% (active)
CN(C)P(N)(=S)N(C)C	-22.6% (inactive)
CC(C)CCON=C(N)N	-5.6% (inactive)
